Among the data in PubChem BioAssay AID624481 (The Scripps Research Institute Molecular Screening Center, 2012) are inhibition values, retold here.

Values without a mark were called inactive. Rule as the data show it: active = inhibition above about 50%; inactive = the rest.

For the test, the target named is Prolyl endopeptidase-like (Mus musculus) (UniProt Q8C167). Put plainly: purified PREPL inhibitors, PREPL inhibitor project, biochemical, gel-based competitive ABPP, fluorescence, HTS hits (AID 624481). Particulars: at 20 µM, hits give high values.
Prolyl endopeptidase-like (Mus musculus), sequence (Q8C167 whole entry, looked up): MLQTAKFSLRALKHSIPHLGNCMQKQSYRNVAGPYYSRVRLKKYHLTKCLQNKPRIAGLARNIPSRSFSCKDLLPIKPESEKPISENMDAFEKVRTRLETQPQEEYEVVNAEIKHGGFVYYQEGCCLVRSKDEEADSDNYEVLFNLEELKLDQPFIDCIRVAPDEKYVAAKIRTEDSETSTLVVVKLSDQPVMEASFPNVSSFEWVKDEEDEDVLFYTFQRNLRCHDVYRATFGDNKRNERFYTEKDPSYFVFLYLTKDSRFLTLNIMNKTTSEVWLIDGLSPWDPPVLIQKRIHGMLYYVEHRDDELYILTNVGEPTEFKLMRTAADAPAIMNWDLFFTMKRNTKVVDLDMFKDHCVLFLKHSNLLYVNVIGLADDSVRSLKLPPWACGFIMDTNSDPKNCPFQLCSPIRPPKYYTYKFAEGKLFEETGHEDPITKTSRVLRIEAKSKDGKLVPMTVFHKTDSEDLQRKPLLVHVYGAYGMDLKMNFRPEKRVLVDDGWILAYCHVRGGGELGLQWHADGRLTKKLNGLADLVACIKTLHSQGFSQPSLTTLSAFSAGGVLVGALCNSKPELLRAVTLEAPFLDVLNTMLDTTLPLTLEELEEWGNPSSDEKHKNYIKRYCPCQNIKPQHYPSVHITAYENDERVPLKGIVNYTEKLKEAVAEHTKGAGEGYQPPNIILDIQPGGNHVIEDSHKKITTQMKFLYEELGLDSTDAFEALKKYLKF
Usually inhibition stands for the relative decrease from the control value, in per cent. `CN(C)c1ccc(NC(=O)Cn2cc3c(n2)CCCC3)cc1`: the inhibition was -22%.

For `COc1ccc(C)cc1Nc1n[n+](-c2ccccc2)c(-c2ccc(OC)c(OC)c2OC)s1`, the inhibition is -41%. Next, `Cc1ccc(S(=O)(=O)Nc2ccc3c(c2)CC(=O)N([C@H](C)CO)C[C@H](C)[C@H](CN(C)Cc2ccc4c(c2)OCO4)O3)cc1`: 9%; `Cc1noc(C)c1S(=O)(=O)Nc1ccc2c(c1)C(=O)N([C@H](C)CO)C[C@H](C)[C@@H](CN(C)C(=O)Nc1ccc(C(F)(F)F)cc1)O2`: -1%.
